For 26 compounds, outcome and AC50 results are on record in PubChem BioAssay (EPA / NIEHS).

Inconclusive results are not listed. Some compounds were tested as several samples or in several runs, with calls that do not always agree. Activity calls are given as the source filed them. How the source made its calls: active means hit-call score of the fitted dose curve at least 0.9, where 1 is the maximum; inconclusive means response in the unintended direction; inactive means score below 0.9.

Peroxisome proliferator-activated receptor gamma (Homo sapiens), sequence (P37231 whole entry, looked up): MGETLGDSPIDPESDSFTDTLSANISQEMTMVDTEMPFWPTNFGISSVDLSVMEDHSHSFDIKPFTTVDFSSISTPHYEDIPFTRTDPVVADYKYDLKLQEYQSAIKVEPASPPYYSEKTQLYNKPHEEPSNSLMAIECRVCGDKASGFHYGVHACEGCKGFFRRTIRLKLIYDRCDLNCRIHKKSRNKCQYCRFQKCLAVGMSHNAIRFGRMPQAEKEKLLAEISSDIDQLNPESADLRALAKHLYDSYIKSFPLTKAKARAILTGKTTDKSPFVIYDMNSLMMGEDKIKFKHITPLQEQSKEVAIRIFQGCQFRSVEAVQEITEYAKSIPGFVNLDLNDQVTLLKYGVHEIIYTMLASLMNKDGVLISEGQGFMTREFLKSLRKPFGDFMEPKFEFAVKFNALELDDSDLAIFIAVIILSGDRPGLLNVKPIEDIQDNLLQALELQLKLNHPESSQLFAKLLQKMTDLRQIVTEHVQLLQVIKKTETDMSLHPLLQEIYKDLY

The target in the assay is Peroxisome proliferator-activated receptor gamma (Homo sapiens) (UniProt P37231). Description: NVS_NR_hPPARg: NovaScreen (NVS) Nuclear Receptor Binding Assay for human Peroxisome Proliferator-activated Receptor gamma (PPARg) (AID 2283370). Here is the method:
NVS_NR_hPPARg is a biochemical, single-readout assay that uses extracted gene-proteins in a cell-free assay. Measurements were taken 2 hours after chemical dosing in a 384-well plate.NVS_NR_hPPARg is one of one assay component(s) measured or calculated from the NVS_NR_hPPARg assay. It is designed to make measurements of fluorescent polarization, a form of binding reporter, as detected with fluorescence polarization signals by Fluorescence Polarization technology.Data from the assay component NVS_NR_hPPARg was analyzed into 1 assay endpoint. This assay endpoint, NVS_NR_hPPARg, was analyzed in the positive analysis fitting direction relative to DMSO as the negative control and baseline of activity. Using a type of binding reporter, loss-of-signal activity can be used to understand changes in the binding as they relate to the gene PPARG. Furthermore, this assay endpoint can be referred to as a primary readout, because the performed assay has only produced 1 assay endpoint. To generalize the intended target to other relatable targets, this assay endpoint is annotated to the nuclear receptor intended target family, where the subfamily is non-steroidal.
Binding assays used specific radioligands (tritiated, iodinated) with non-radioactive competitive displacement ligands in agonist or antagonist protocols (as indicated) and various reference compounds and inhibitors to titrate specific binding to receptors and transporters. Most enzyme assays (CYPs, kinases, phosphatases, proteases, HDACs) used recombinant protein and specific substrates (fluorescence mostly, some colorimetric and radioactive) and inhibitors, followed by a biochemical separation of substrate and product. All assays for the biochemical HTS were initially run in duplicate at a single concentration (10 uM for CYP450 assays and 25 uM for all others). […] Each assay was run with positive and negative controls, and concurrent controls on every plate. The follow-up (secondary) screen tested active chemical-pairs in concentration series, as well as a few additional assays not tested in the primary screen, some selected negative inactives, and several cases re-run in the concentration series for confirmatory purposes.
`CCCCCCCCCCCCS`: the call was inactive.

As to `CC(C)(C)c1ccc(S)cc1`, the outcome was inactive. For `CCCCCC1CCC(=O)O1` (configuration not stated), the outcome was inactive. On the same count and under the same terms, under `CC1=CCC(=C(C)C)CC1` stands “inactive”. Take `C#C[C@]1(O)CC[C@H]2[C@@H]3CCc4cc(O)ccc4[C@H]3CC[C@@]21C`: the result was inactive and the AC50 (in general, the concentration giving half of the maximal activity seen) was 15.6 µM (active). On to `COc1cc(OC)c2ccc(=O)oc2c1`, for which the call was inactive. Regarding `CC/C(=C(\c1ccccc1)c1ccc(OCCN(C)C)cc1)c1ccccc1`, the outcome was inactive. Same read-out and setting: for `O=C(O)c1ccccc1O` the value was “inactive”; for `CCCCCCCCCCCCN1CCOCC1`, “inactive”; for `CCCCCCCCCCO[C@@H]1O[C@H](CO)[C@@H](O)[C@H](O)[C@H]1O`, “inactive”. For the compound `CC(C)CCCC(C)(C)O`, the result was inactive. Regarding `C[C@]12CC[C@@H]3c4ccc(O)cc4CC[C@H]3[C@@H]1CC[C@@H]2O`, the result was inactive.

Consider `CC(C)(C)C1CCC(O)CC1` (configuration not stated), for which the call was inactive. Take `CCCCCCCCOS(=O)(=O)O`: the compound was classed as inactive. Turning to `CC(=O)Nc1cc(S(=O)(=O)O)cc2cc(S(=O)(=O)O)c(N=Nc3ccccc3)c(O)c12`, the result was inactive.

For `C=C(C)C(=O)OCCC(C)OC(=O)C(=C)C` (configuration not stated), the AC50 was 20.1 µM (active). Turning to `CNC(=C[N+](=O)[O-])NCCSCc1ccc(CN(C)C)o1`, the result was inactive. For the compound `CN1CCc2cccc3c2[C@H]1Cc1ccc(O)c(O)c1-3`, the result was inactive. Regarding `CC(=O)Oc1c(C)c(C)c2c(c1C)CC[C@@](C)(CCC[C@H](C)CCC[C@H](C)CCCC(C)C)O2`, the outcome was inactive. On to `[O-]/[N+](=N\O)c1ccccc1`, for which the result was inactive. On to `CC1=CCC(C(C)(C)O)CC1` (configuration not stated), for which the compound was called inactive. As to `NC(=O)c1cccnc1`, the compound was called inactive.

`CCCO[Si](OCCC)(OCCC)OCCC`: the call was inactive. As to `C1CCCNCC1`, the result was inactive. Take `O=C(O)CS`: the compound was called inactive.

In the case of `CCCCCCOc1ccc(O)cc1`, the compound was classed as inactive.
